Test results published in PubChem BioAssay (NCI).
About 83,000 compounds went through this panel and 20% of them were active in at least one assay; those are over-represented in the sample as a whole.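 Plates (96-well) were seeded with cells, treated with compound at one concentration, and incubated for 48 hours before percent growth was determined.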 Values without a mark were called inactive. Active and inactive are the calls of the source. The calls were made as follows: active = growth percent below 10; inactive = the rest.

Legend:
Assay in all cases: NCI-60 one-dose screen, 48 h (100 = growth as untreated, 0 = no growth, -100 = all killed)
Conditions in all cases: 10 µM unless noted
DU-145 prostate = system: DU-145 prostate
K-562 leukemia = system: K-562 leukemia
MALME-3M melanoma = system: MALME-3M melanoma
MDA-MB-231 breast = system: MDA-MB-231 breast
RXF 393 renal = system: RXF 393 renal
SF-268 CNS = system: SF-268 CNS
SF-295 CNS = system: SF-295 CNS
SF-539 CNS = system: SF-539 CNS
UACC-257 melanoma = system: UACC-257 melanoma
M14 melanoma = system: M14 melanoma
HCT-15 colon = system: HCT-15 colon
HT29 colon = system: HT29 colon
SNB-19 CNS = system: SNB-19 CNS
U251 CNS = system: U251 CNS
PC-3 prostate = system: PC-3 prostate
SK-MEL-5 melanoma = system: SK-MEL-5 melanoma
UACC-62 melanoma = system: UACC-62 melanoma
LOX IMVI melanoma = system: LOX IMVI melanoma
SK-MEL-28 melanoma = system: SK-MEL-28 melanoma

SMILES | growth (DU-145 prostate) | growth (K-562 leukemia) | growth (MALME-3M melanoma) | growth (MDA-MB-231 breast) | growth (RXF 393 renal) | growth (SF-268 CNS) | growth (SF-295 CNS) | growth (SF-539 CNS) | growth (UACC-257 melanoma) | growth (M14 melanoma) | growth (HCT-15 colon) | growth (HT29 colon) | growth (SNB-19 CNS) | growth (U251 CNS) | growth (PC-3 prostate) | growth (SK-MEL-5 melanoma) | growth (UACC-62 melanoma) | growth (LOX IMVI melanoma) | growth (SK-MEL-28 melanoma)
O=C(c1c[nH]c(=O)c(-c2ccccc2)c1)c1ccccc1O | 99.7% | 78.4% | 92.5% | 98.5% | 82.1% | 91.5% | 92.2% | 108% | 85.7% | 105% | 97.7% | 101% | 81.5% | 89.2% | 89.2% | 95.4% | 81.1% | 103% | 93.5%
Brc1cccc(-c2cc(-c3ccc4c(c3)OCCCO4)[nH]n2)c1 | 69.3% [25 µM] | 17.4% [25 µM] | 52.9% [25 µM] | 49.4% [25 µM] | 82.4% [25 µM] | 68.8% [25 µM] | 62.3% [25 µM] | 77.1% [25 µM] | 96.7% [25 µM] | 49.6% [25 µM] | 29.7% [25 µM] | 12.7% [25 µM] | 72.2% [25 µM] | 47.4% [25 µM] | 55.9% [25 µM] | 39.1% [25 µM] | 60.2% [25 µM] | 43.9% [25 µM] | 76.5% [25 µM]
Cc1c(C(=O)/C=C/c2csc3ccccc23)[n+](=O)c2ccccc2n1[O-] | -3.03% (active) | 21.7% | 125% | 64.2% | 13.1% | 44% | 84.6% | 89.2% | 81.5% | 62.9% | 48.7% | 28.3% | 73.7% | 40.2% | 47.1% | 79.5% | 70.5% | 34.1% | 105%
Cc1ccc(S(=O)(=O)/C(=C\c2ccc(Cl)cc2)C(=O)c2ccccc2)cc1 | 113% | 96.1% | 107% | 103% | 104% | 103% | 93.1% | 122% | 114% | 102% | 100% | 123% | 95.7% | 102% | 96.4% | 103% | 101% | 104% | 100%
COc1ccc(S(=O)(=O)NCCCNc2nccc(-n3ccc4cccnc43)n2)cc1 | 91.7% | 77.7% | 121% | 91.1% | 95.5% | 89.6% | 94.7% | 100% | 111% | -14.4% (active) | 75.8% | 108% | 89.1% | 92.5% | 86.2% | 99.1% | 88.3% | 90.8% | 104%
C=C1C(=O)O[C@H]2[C@H]1CC/C(Cn1cc(CNC(=O)Cc3cn(C(=O)c4ccc(Cl)cc4)c4ccc(OC)cc34)nn1)=C\CC[C@@]1(C)O[C@@H]21 | 31.9% | -22.6% (active) | -76.1% (active) | -24.1% (active) | -61.3% (active) | 9.83% (active) | 83.5% | -83.7% (active) | 10.4% | -32.4% (active) | 52.3% | -57.4% (active) | 47% | 14.2% | 7.48% (active) | 48.8% | 8.27% (active) | -82% (active) | -56.9% (active)
CCN(CC)c1ccc2[nH]c3c(C(N)=O)cc(=O)c(=O)c=3oc2c1 | -1.89% (active) | 9.48% (active) | -59.9% (active) | 18% | -24.5% (active) | 10.5% | -9.14% (active) | -28.3% (active) | -29.2% (active) | -7.36% (active) | 1.73% (active) | 5.89% (active) | 17.6% | -4.95% (active) | 13.4% | -84.7% (active) | -24.4% (active) | 3.27% (active) | 13.2%
